# Reference: the supplement of paper PMC4166925
# ± gives the standard deviation of the averaged measurements. The full ranking holds about 33,000 sequences; the median of “E-score (dimensionless, -0.5 to 0.5)” is about -0.049, and the highest 2% start at about 0.37. The entries come from a sample that favours the highest values as a whole.
# System: T1, PmTbr T-box DNA-binding domain (GST fusion)
# T1 sequence: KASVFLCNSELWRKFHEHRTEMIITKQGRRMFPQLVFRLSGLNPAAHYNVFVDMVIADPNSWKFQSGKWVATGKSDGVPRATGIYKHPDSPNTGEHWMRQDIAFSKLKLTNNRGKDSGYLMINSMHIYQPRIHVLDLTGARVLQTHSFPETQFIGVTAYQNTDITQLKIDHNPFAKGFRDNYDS
# Assay: PBM E-score of 8-mer (E-score (dimensionless, -0.5 to 0.5)); Tbr is Tbrain of the sea star Patiria miniata (Pm) or the sea urchin Strongylocentrotus purpuratus (Sp); higher = stronger binding preference
# Conditions: the construct has about 5 more residues each side
# Description: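 Universal protein-binding microarray (Agilent AMADID 016060, 60-bp probes with a 35-bp variable region) incubated with 200 nM GST-fused Patiria miniata Tbr T-box DNA-binding domain (residues 272-466) in PBS pH 7.5. Scored for every ungapped 8-mer (given with its reverse complement) by the Universal PBM Analysis Suite as E-score (modified Wilcoxon-Mann-Whitney enrichment, range -0.5 to 0.5; >0.45 counts as bound) and Z-score of median probe intensity. Two replicate arrays (datasets 1 and 2).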
# 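Also: 200 nM protein in PBS on universal arrays averaged over duplicate arrays.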
row,Sequence,PBM E-score of 8-mer
1,CGTTCACC,-0.0379 ± 0.073
2,AACACCGT,0.329 ± 0.0059
3,GCGTGTGA,0.373 ± 0.016
4,CCACGTGC,0.149 ± 0.013
5,CGTGTGAG,0.363 ± 0.013
6,TAGTGATA,0.245 ± 0.035
7,ATCACTTG,0.216 ± 0.045
8,AGGTTAAG,-0.186 ± 0.083
9,ACACTTGC,0.407 ± 0.013
10,CGAATCAC,0.124 ± 0.029
11,ACTGCACG,-0.149 ± 0.031
12,AAACCAAG,-0.0652 ± 0.0092
13,GCAGACAA,-0.0224 ± 0.054
14,ACGAGAAC,0.0117 ± 0.058
15,TCCTTAGA,-0.289 ± 0.043
16,TGTGCGAA,0.448 ± 0.0066
17,CACACCGA,0.193 ± 0.0051
18,ACAAGTCT,0.103 ± 0.044
19,CAAGCATG,-0.0451 ± 0.032
20,ATCGTCAT,-0.0319 ± 0.033
21,AAGTGTAC,0.0291 ± 0.019
22,GATAACAC,0.4169 ± 0.0014

row,Sequence,PBM E-score of 8-mer
1,AAGTGCCC,-0.143 ± 0.0036
2,CGAAGAGC,-0.116 ± 0.044
3,AGCCTAGC,-0.00521 ± 0.12
4,GTCGCCAC,0.326 ± 0.0074
5,CTCACATC,0.3693 ± 0.0021
6,ATTTAAGC,-0.191 ± 0.065
7,CAGATGCG,-0.135 ± 0.048
8,AAGGTGAT,0.424 ± 0.021
9,TACCTCCA,-0.00358 ± 0.099
10,AGGTGGGA,0.418 ± 0.01
11,CAGACACC,0.355 ± 0.0066
12,CAACACCG,0.3 ± 0.013
13,AGTATAAT,-0.0999 ± 0.092
14,AGAGTGTG,0.34 ± 0.01
15,CACCTTAC,0.394 ± 0.0074
16,CGGCTGAG,-0.1 ± 0.073
17,CACCTGGG,0.361 ± 0.029
18,GATAACCC,0.0272 ± 0.031
19,CATCACAG,0.109 ± 0.038
20,AATATAAA,-0.136 ± 0.075
21,CGCTAACC,0.256 ± 0.017
22,AAGTGTTG,0.437 ± 0.006

row,Sequence,PBM E-score of 8-mer
1,AACCTGAC,0.111 ± 0.026
2,CAGCCAGA,-0.0394 ± 0.019
3,GCATAGTA,-0.202 ± 0.024
4,GATATCCC,-0.147 ± 0.05
5,GTGTGTGA,0.41536 ± 0.00023
6,ACTCCTCG,0.219 ± 0.032
7,CTGACAAA,0.12 ± 0.038
8,CTAATAGC,0.0155 ± 0.017
9,ACCTGTGA,0.4002 ± 0.002
10,GAAGTGTC,0.454 ± 0.0065
11,GCCTCTGA,0.0009 ± 0.067
12,ATAGACTG,-0.0183 ± 0.043
13,GACCTCTC,-0.109 ± 0.026
14,CCAGGTGA,0.339 ± 0.023
15,AAGTGCCG,0.289 ± 0.025
16,CCGCAGGC,0.000335 ± 0.0022
17,ATTGCGAA,0.27169 ± 0.00012
18,CTTCGATA,-0.00351 ± 0.034
19,AATTGGTC,-0.139 ± 0.051
20,AGTGTGCC,0.125 ± 0.0018
21,ATCCATTG,-0.235 ± 0.089
22,GTGATAAC,0.406 ± 0.02

row,Sequence,PBM E-score of 8-mer
1,AAGTGTAA,0.381 ± 0.05
2,ACACTGTG,0.227 ± 0.0059
3,ACTCGCGA,0.38 ± 0.0065
4,AACAACTG,0.236 ± 0.0091
5,CGGCGCGA,0.317 ± 0.034
6,GCTTCACC,0.0106 ± 0.012
7,CCCTAGGG,-0.16 ± 0.025
8,ACCTAGTG,0.223 ± 0.013
9,ATTGGAGG,0.0195 ± 0.049
10,ATGTCAAC,0.171 ± 0.006
11,ACTTGTTA,0.372 ± 0.044
12,CTCACAAC,0.3462 ± 0.0029
13,GTCACACA,0.3901 ± 0.0019
14,CTCCTCAG,-0.0996 ± 0.015
15,ACGGTGTA,0.16 ± 0.0067
16,GAAACCGA,-0.0132 ± 0.073
17,GGGTGTAA,0.385 ± 0.013
18,ACATTTGA,0.038 ± 0.044
19,AATGATCG,-0.0804 ± 0.013
20,TGCGAACA,0.396 ± 0.0075
